Reference: article PMC11006913
Where a chain is given by its changes, count along the chain named.

Legend:
Assay in all cases: PBM; 200 nM protein, PBS
Settings in all cases: dsDNA, one strand shown
HOXB9 [1] = target: HOXB9 (Homo sapiens, UniProt P17482 171-250, T197M)
HOXC9 [2] = target: HOXC9 (Homo sapiens, UniProt P31274 178-260, K195R)
VENTX [3] = target: T1, VENTX (Homo sapiens, UniProt O95231 78-163)
T1 sequence: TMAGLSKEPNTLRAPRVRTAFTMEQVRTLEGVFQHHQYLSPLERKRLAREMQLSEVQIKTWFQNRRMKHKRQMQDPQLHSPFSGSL

PAX4 [4] = target: T2, PAX4 (Homo sapiens, UniProt O43316 9-242, R200K)
T2 sequence: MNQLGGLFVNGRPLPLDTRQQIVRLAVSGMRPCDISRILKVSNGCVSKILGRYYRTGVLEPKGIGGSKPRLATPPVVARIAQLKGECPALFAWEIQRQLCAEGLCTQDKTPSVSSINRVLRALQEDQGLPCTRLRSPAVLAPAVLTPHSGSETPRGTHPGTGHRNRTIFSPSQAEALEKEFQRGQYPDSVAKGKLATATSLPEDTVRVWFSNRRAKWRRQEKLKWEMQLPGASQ

VENTX [5] = target: T3, VENTX (Homo sapiens, UniProt O95231 78-163, Y115F)
T3 sequence: T1 sequence with Y38F

PAX4 [6] = target: T4, PAX4 (Homo sapiens, UniProt O43316 9-242)
T4 sequence: T2 sequence with K192R

HOXB9 [7] = target: HOXB9 (Homo sapiens, UniProt P17482 171-250)
Sequence of HOXB9 (Homo sapiens, UniProt P17482 171-250) (P17482 171-250): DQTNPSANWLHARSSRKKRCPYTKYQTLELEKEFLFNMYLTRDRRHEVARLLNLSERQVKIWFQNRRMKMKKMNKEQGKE

PAX4 [8] = target: T5, PAX4 (Homo sapiens, UniProt O43316 9-242, R200Q)
T5 sequence: T2 sequence with K192Q

HOXC9 [9] = target: HOXC9 (Homo sapiens, UniProt P31274 178-260, R193K)
Sequence of HOXC9 (Homo sapiens, UniProt P31274 178-260, R193K) (P31274 178-260 R193K): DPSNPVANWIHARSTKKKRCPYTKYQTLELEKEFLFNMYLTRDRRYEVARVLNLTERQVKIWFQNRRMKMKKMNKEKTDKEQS

HOXA2 [10] = target: HOXA2 (Homo sapiens, UniProt O43364 129-215, R185K)
Sequence of HOXA2 (Homo sapiens, UniProt O43364 129-215, R185K) (O43364 129-215 R185K): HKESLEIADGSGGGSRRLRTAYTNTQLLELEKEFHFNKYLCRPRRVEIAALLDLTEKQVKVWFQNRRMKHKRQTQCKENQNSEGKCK

PAX4 [11] = target: T6, PAX4 (Homo sapiens, UniProt O43316 9-242, F177V)
T6 sequence: T2 sequence with F169V, K192R

HOXC10 = HOXC10 (Homo sapiens, UniProt Q9NYD6 254-340, K271E)
Sequence of HOXC10 (Q9NYD6 254-340 K271E): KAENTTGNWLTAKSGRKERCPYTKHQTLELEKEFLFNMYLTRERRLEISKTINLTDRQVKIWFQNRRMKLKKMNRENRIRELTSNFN

PAX4 [12] = target: T7, PAX4 (Homo sapiens, UniProt O43316 9-242, F177Y)
T7 sequence: T2 sequence with F169Y, K192R

HOXB9 [13] = target: HOXB9 (Homo sapiens, UniProt P17482 171-250, R186Q)
Sequence of HOXB9 (Homo sapiens, UniProt P17482 171-250, R186Q) (P17482 171-250 R186Q): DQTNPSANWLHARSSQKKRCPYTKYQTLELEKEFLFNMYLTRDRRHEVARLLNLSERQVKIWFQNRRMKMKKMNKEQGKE

HOXC9 [14] = target: HOXC9 (Homo sapiens, UniProt P31274 178-260, R222W)
Sequence of HOXC9 (Homo sapiens, UniProt P31274 178-260, R222W) (P31274 178-260 R222W): as the sequence (P31274 178-260 R193K) above, with K16R, R45W counted along it

PAX4 [15] = target: T8, PAX4 (Homo sapiens, UniProt O43316 9-242, R227W)
T8 sequence: T2 sequence with K192R, R219W

HOXA2 [16] = target: HOXA2 (Homo sapiens, UniProt O43364 129-215, Y150S)
Sequence of HOXA2 (Homo sapiens, UniProt O43364 129-215, Y150S) (O43364 129-215 Y150S): as the sequence (O43364 129-215 R185K) above, with Y22S, K57R counted along it

HOXA2 [17] = target: HOXA2 (Homo sapiens, UniProt O43364 129-215)
Sequence of HOXA2 (Homo sapiens, UniProt O43364 129-215) (O43364 129-215): as the sequence (O43364 129-215 R185K) above, with K57R counted along it

Sequence of HOXC9 (Homo sapiens, UniProt P31274 178-260, K195R) (P31274 178-260 K195R): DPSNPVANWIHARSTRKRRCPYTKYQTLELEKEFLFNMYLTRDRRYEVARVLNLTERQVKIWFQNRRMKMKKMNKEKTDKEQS
Sequence of HOXB9 (Homo sapiens, UniProt P17482 171-250, T197M) (P17482 171-250 T197M): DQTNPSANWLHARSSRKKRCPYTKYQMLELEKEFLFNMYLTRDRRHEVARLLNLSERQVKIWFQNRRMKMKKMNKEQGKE

| Sequence | binding signal (HOXB9 [1]) | binding signal (HOXC9 [2]) | binding signal (VENTX [3]) | binding signal (PAX4 [4]) | binding signal (VENTX [5]) | binding signal (PAX4 [6]) | binding signal (HOXB9 [7]) | binding signal (PAX4 [8]) | binding signal (HOXC9 [9]) | binding signal (HOXA2 [10]) | binding signal (PAX4 [11]) | binding signal (HOXC10) | binding signal (PAX4 [12]) | binding signal (HOXB9 [13]) | binding signal (HOXC9 [14]) | binding signal (PAX4 [15]) | binding signal (HOXA2 [16]) | binding signal (HOXA2 [17]) |
| --- | --- | --- | --- | --- | --- | --- | --- | --- | --- | --- | --- | --- | --- | --- | --- | --- | --- | --- |
| ATTAATTA | 10.6 upbm affinity estimate (log intensity, higher = more binding, comparable within an allelic series) | 13.3 upbm affinity estimate (log intensity, higher = more binding, comparable within an allelic series) | 13.2 upbm affinity estimate (log intensity, higher = more binding, comparable within an allelic series) | 12.2 upbm affinity estimate (log intensity, higher = more binding, comparable within an allelic series) | 12.5 upbm affinity estimate (log intensity, higher = more binding, comparable within an allelic series) | 12.8 upbm affinity estimate (log intensity, higher = more binding, comparable within an allelic series) | 12.6 upbm affinity estimate (log intensity, higher = more binding, comparable within an allelic series) | 12.8 upbm affinity estimate (log intensity, higher = more binding, comparable within an allelic series) | 13.2 upbm affinity estimate (log intensity, higher = more binding, comparable within an allelic series) | 14 upbm affinity estimate (log intensity, higher = more binding, comparable within an allelic series) | 11.1 upbm affinity estimate (log intensity, higher = more binding, comparable within an allelic series) | 12.7 upbm affinity estimate (log intensity, higher = more binding, comparable within an allelic series) | 11.6 upbm affinity estimate (log intensity, higher = more binding, comparable within an allelic series) | 12.3 upbm affinity estimate (log intensity, higher = more binding, comparable within an allelic series) | 11.5 upbm affinity estimate (log intensity, higher = more binding, comparable within an allelic series) | 11.4 upbm affinity estimate (log intensity, higher = more binding, comparable within an allelic series) | 11.1 upbm affinity estimate (log intensity, higher = more binding, comparable within an allelic series) | 13.3 upbm affinity estimate (log intensity, higher = more binding, comparable within an allelic series) |
| AATAATTA | 10.3 upbm affinity estimate (log intensity, higher = more binding, comparable within an allelic series) | 12.7 upbm affinity estimate (log intensity, higher = more binding, comparable within an allelic series) | 12.4 upbm affinity estimate (log intensity, higher = more binding, comparable within an allelic series) | 11.8 upbm affinity estimate (log intensity, higher = more binding, comparable within an allelic series) | 11.8 upbm affinity estimate (log intensity, higher = more binding, comparable within an allelic series) | 12.3 upbm affinity estimate (log intensity, higher = more binding, comparable within an allelic series) | 11.9 upbm affinity estimate (log intensity, higher = more binding, comparable within an allelic series) | 12.2 upbm affinity estimate (log intensity, higher = more binding, comparable within an allelic series) | 12.6 upbm affinity estimate (log intensity, higher = more binding, comparable within an allelic series) | 13.6 upbm affinity estimate (log intensity, higher = more binding, comparable within an allelic series) | 10.8 upbm affinity estimate (log intensity, higher = more binding, comparable within an allelic series) | 11.9 upbm affinity estimate (log intensity, higher = more binding, comparable within an allelic series) | 11.1 upbm affinity estimate (log intensity, higher = more binding, comparable within an allelic series) | 11.6 upbm affinity estimate (log intensity, higher = more binding, comparable within an allelic series) | 11.1 upbm affinity estimate (log intensity, higher = more binding, comparable within an allelic series) | 11.2 upbm affinity estimate (log intensity, higher = more binding, comparable within an allelic series) | 10.9 upbm affinity estimate (log intensity, higher = more binding, comparable within an allelic series) | 12.9 upbm affinity estimate (log intensity, higher = more binding, comparable within an allelic series) |
| GGTAATTA | 10.6 upbm affinity estimate (log intensity, higher = more binding, comparable within an allelic series) | 13.2 upbm affinity estimate (log intensity, higher = more binding, comparable within an allelic series) | 13.2 upbm affinity estimate (log intensity, higher = more binding, comparable within an allelic series) | 12 upbm affinity estimate (log intensity, higher = more binding, comparable within an allelic series) | 12.6 upbm affinity estimate (log intensity, higher = more binding, comparable within an allelic series) | 12.5 upbm affinity estimate (log intensity, higher = more binding, comparable within an allelic series) | 12.3 upbm affinity estimate (log intensity, higher = more binding, comparable within an allelic series) | 12.4 upbm affinity estimate (log intensity, higher = more binding, comparable within an allelic series) | 13.1 upbm affinity estimate (log intensity, higher = more binding, comparable within an allelic series) | 14.1 upbm affinity estimate (log intensity, higher = more binding, comparable within an allelic series) | 10.7 upbm affinity estimate (log intensity, higher = more binding, comparable within an allelic series) | 12.7 upbm affinity estimate (log intensity, higher = more binding, comparable within an allelic series) | 11.1 upbm affinity estimate (log intensity, higher = more binding, comparable within an allelic series) | 12.2 upbm affinity estimate (log intensity, higher = more binding, comparable within an allelic series) | 11 upbm affinity estimate (log intensity, higher = more binding, comparable within an allelic series) | 11.1 upbm affinity estimate (log intensity, higher = more binding, comparable within an allelic series) | 11 upbm affinity estimate (log intensity, higher = more binding, comparable within an allelic series) | 13.4 upbm affinity estimate (log intensity, higher = more binding, comparable within an allelic series) |
| ATAATTAT | 10.4 upbm affinity estimate (log intensity, higher = more binding, comparable within an allelic series) | 12.9 upbm affinity estimate (log intensity, higher = more binding, comparable within an allelic series) | 12.3 upbm affinity estimate (log intensity, higher = more binding, comparable within an allelic series) | 11.9 upbm affinity estimate (log intensity, higher = more binding, comparable within an allelic series) | 11.8 upbm affinity estimate (log intensity, higher = more binding, comparable within an allelic series) | 12.4 upbm affinity estimate (log intensity, higher = more binding, comparable within an allelic series) | 12 upbm affinity estimate (log intensity, higher = more binding, comparable within an allelic series) | 12.3 upbm affinity estimate (log intensity, higher = more binding, comparable within an allelic series) | 12.8 upbm affinity estimate (log intensity, higher = more binding, comparable within an allelic series) | 13.8 upbm affinity estimate (log intensity, higher = more binding, comparable within an allelic series) | 10.9 upbm affinity estimate (log intensity, higher = more binding, comparable within an allelic series) | 12.1 upbm affinity estimate (log intensity, higher = more binding, comparable within an allelic series) | 11.3 upbm affinity estimate (log intensity, higher = more binding, comparable within an allelic series) | 11.7 upbm affinity estimate (log intensity, higher = more binding, comparable within an allelic series) | 11.2 upbm affinity estimate (log intensity, higher = more binding, comparable within an allelic series) | 11.3 upbm affinity estimate (log intensity, higher = more binding, comparable within an allelic series) | 10.9 upbm affinity estimate (log intensity, higher = more binding, comparable within an allelic series) | 13.1 upbm affinity estimate (log intensity, higher = more binding, comparable within an allelic series) |
